Mtb bLac sens – beta-lactam sensitization of Mtb H37Rv, H37Rv. M. tuberculosis H37Rv growth with meropenem, percent inhibition. inhibition, % at 25 µM. 330,000 tested, 0.27% active;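 note: growth measured after seven days incubation then overnight dye step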
RecA splice inh – Mtb RecA intein splicing inhibitors, primary screen, biochemical, fluorescence, HTS; Protein RecA (Mycobacterium tuberculosis (strain ATCC 25618 / H37Rv)), P9WHJ3; inhibition, % (test concentration not listed); AID 2221, 2009; cell-free RecA intein splicing; 290,000 tested, 0.75% active; in the data active = inhibition above about 30%
FadD28 FP inh – inhibitors of FadD28 bisubstrate probe binding, primary screen, biochemical, fluorescence polarization, single point; Mycobacterium tuberculosis FadD28 fatty-acid-AMP ligase; inhibition, % at 12.5 µM; 360,000 tested, 0.22% active; in the data active = inhibition above about 8.5%, passing the limit was not always enough
Rv3671c inh – Rv3671c serine protease inhibitors, primary screen, biochemical, fluorescence polarization, M. tuberculosis H37Rv | P9WHR9 | inhibition, % at 5.96 µM | 320,000 tested, 0.048% active | AID 2606, 2010; in the data active = inhibition above about 38%;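 note: extracellular domain of Rv3671c used as enzyme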
Target sequence (P9WHR9 whole entry, looked up, the tested form may be a part): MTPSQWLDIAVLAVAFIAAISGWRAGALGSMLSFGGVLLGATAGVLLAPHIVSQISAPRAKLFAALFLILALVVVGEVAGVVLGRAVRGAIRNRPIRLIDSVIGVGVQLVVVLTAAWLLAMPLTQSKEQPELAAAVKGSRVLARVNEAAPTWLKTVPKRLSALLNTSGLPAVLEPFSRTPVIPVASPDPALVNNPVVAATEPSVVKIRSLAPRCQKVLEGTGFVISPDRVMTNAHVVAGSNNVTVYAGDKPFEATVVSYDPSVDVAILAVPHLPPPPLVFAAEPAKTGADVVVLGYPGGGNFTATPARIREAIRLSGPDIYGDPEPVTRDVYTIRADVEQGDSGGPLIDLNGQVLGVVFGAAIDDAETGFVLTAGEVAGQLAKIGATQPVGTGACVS
Mtb hypoxia rep – PubChem AID 1159583 | 300,000 tested, 0.1% active | fluorescence inhibition, % (test concentration not listed) | M. tuberculosis hypoxia-regulated fluorescent reporter, fluorescence; in the data active = fluorescence inhibition mostly above about 23%, no sharp cut-off; inactive = mostly below about 17%
Mtb UGM inh – M. tuberculosis UGM enzyme inhibitors, primary screen, biochemical, fluorescence polarization, single point. UDP-galactopyranose mutase (Mycobacterium tuberculosis (strain ATCC 25618 / H37Rv)), …. purified UGM, fluorescence polarization probe displacement. inhibition, % at 10 µM. 320,000 tested, 0.06% active; in the data active = inhibition above about 10%, passing the limit was not always enough
GFP chromo cs – counter-screen: blocks GFP chromophore formation, dose response, counter-screen, biochemical, fluorescence, homogeneous; shares compounds with RecA splice inh; cell-free GFP chromophore formation; EC50, µM; 2,100 tested, 83% active; AID 434968, 2010
A number is an active result; i = inactive; ? = inconclusive; nt = no result given. Compounds with a hit are over-represented: about 0.92% of the library has one in this group of screens. Unless noted, the rule behind the calls is not given here.

SMILES	Mtb bLac sens	RecA splice inh	FadD28 FP inh	Rv3671c inh	Mtb hypoxia rep	Mtb UGM inh	GFP chromo cs
CC(CC(=O)c1cccs1)CC(=O)c1cccs1	i	i	i	i	i	i	nt
COc1ccc(C(=O)N/N=C(\C)CC(=O)Nc2ccccn2)cc1OC	i	i	i	i	nt	i	nt
Cc1[nH]c2ccccc2c1C(=O)COC(=O)C1CC(=O)N(Cc2ccco2)C1 (stereo not drawn)	i	i	i	i	i	i	nt
O=C(Cn1nc(-c2ccccc2Cl)ccc1=O)Nc1ccc(Br)cc1	i	i	i	i	i	i	nt
O=C(CCS(=O)NCc1ccccc1)NCc1ccccc1 (stereo not drawn)	i	59	nt	i	nt	i	i
COc1cc(/C=C2\C(=O)N(c3ccc(NC(C)=O)cc3)N=C2c2ccccc2)ccc1O	i	83	i	i	i	i	i
COc1ccc(OC)c(C2C(C#N)=C(N)Oc3c2c(C)nn3-c2cccc(Cl)c2)c1 (stereo not drawn)	i	37.4	i	i	i	i	37.8
O=C(O)c1cc(Nc2cc(Cl)c3nonc3c2[N+](=O)[O-])ccc1O	i	97	i	i	i	i	1.9
Cc1ccc(NCC(=O)NN=Cc2ccncc2)cc1	nt	nt	nt	nt	i	nt	nt
COC(=O)[C@@H]1C[C@]2(OC(=O)c3ccccc3)C=CC(=O)C[C@@H]2N1C(=O)OCc1ccccc1	i	56	i	i	nt	i	32
CC(=O)Oc1ccc(N(C(C)=O)S(=O)(=O)c2ccc(C)cc2C)c2ccccc12	i	i	i	nt	i	i	nt
COC(=O)c1ccc(NC(=S)Nc2ccccc2)cc1	i	i	i	i	i	i	nt
COc1ccc(CNc2ccc3cn[nH]c3c2)c(OC)c1OC	i	46	i	i	i	i	1.2
Cc1sc2nc(CN3CCCCC3)nc(N3CCN(C(=O)c4ccco4)CC3)c2c1C	i	i	i	i	i	i	nt
CC(=O)c1ccc(NC(=O)CON=C(C)c2cccs2)cc1	nt	nt	nt	nt	i	nt	nt
O=C(NNC(=O)c1ccc2ccccc2c1O)c1ccccc1Cl	i	35	i	i	nt	i	i
CC1CCCN(C2=C(Cl)C(=O)N(c3cccc(Cl)c3)C2=O)C1 (stereo not drawn)	i	70	i	i	i	i	8.7
Cn1nc(-c2ccc(Cl)cc2)nc2c(=O)n(C)c(=O)nc1-2	?	94	nt	i	i	i	0.36
Cc1ccc(S(=O)(=O)N(C(=O)c2ccncc2)c2ccc(OC(=O)c3ccncc3)c3ccccc23)c(C)c1	i	98	i	i	nt	i	i
CC(=O)Nc1ccc2nc3c(=O)n(C)c(=O)n(C)c3nc2c1	i	i	i	i	i	i	nt
COc1ccccc1NS(=O)(=O)c1ccc(C)c(C(=O)NC2=NCCS2)c1	i	nt	i	i	i	i	nt
CC(NC(=O)COC(=O)c1ccccc1O)c1ccccc1 (stereo not drawn)	nt	nt	i	nt	nt	nt	nt
CCOC(=O)C(C#N)C(c1cccnc1)c1c(C)[nH][nH]c1=O (stereo not drawn)	i	78	i	i	i	i	11
CSCCC1C(C#N)=C(N)Oc2n[nH]c(-c3cccs3)c21 (stereo not drawn)	i	85	i	i	i	i	9.1
O=C(NCC1CCCO1)c1ccc(N2CCCCC2)nc1 (stereo not drawn)	i	i	i	i	i	i	nt
CC(C)C(=O)N1CCN(c2nc(-c3ccccc3)c3c(c2C#N)CCCC3)CC1	i	31	i	i	i	i	i
COc1ccc(C=C(c2nc3ccccc3s2)c2nc3ccccc3s2)cc1O	i	60	i	i	i	i	i
CN(NC(=O)c1cccc(Cl)c1)c1nc(-c2ccccc2)nnc1C(F)(F)F	i	i	i	i	nt	i	nt
CC(C)CC1C(C#N)=C(N)Oc2n[nH]c(-c3cccs3)c21 (stereo not drawn)	i	86	i	i	i	i	i
